Screening data deposited in PubChem BioAssay by Buhrlage Lab, Dana-Farber Cancer Institute and Novartis Institutes for BioMedical Research (Cambridge, Mass).
Hits are enriched below; roughly 9.2% of the tested compounds scored in any of these assays.
USP8 block = blocks human USP8 ubiquitin-rhodamine cleavage. purified USP8, Ub-rhodamine cleavage fluorescence, 30 min. inhibition, % at 20 µM. 4.2% of 47,000 active. AID 1645853
OTUD3 inh = human OTUD3 deubiquitinase inhibition; purified OTUD3, Ub-rhodamine fluorescence, 2 h; inhibition, % at 25 µM; 0.7% of 47,000 active; AID 1645858
USP7 inh = blocks human USP7 ubiquitin-rhodamine cleavage. purified USP7, Ub-rhodamine cleavage fluorescence. AID 1645854. Q93009. inhibition, % at 20 µM. 0.3% of 47,000 active
USP10 block = human USP10 deubiquitinase inhibition; Q14694; purified USP10, Ub-rhodamine fluorescence, 60 min; inhibition, % at 20 µM; 1.1% of 47,000 active
Target sequence (Q14694 whole entry, looked up): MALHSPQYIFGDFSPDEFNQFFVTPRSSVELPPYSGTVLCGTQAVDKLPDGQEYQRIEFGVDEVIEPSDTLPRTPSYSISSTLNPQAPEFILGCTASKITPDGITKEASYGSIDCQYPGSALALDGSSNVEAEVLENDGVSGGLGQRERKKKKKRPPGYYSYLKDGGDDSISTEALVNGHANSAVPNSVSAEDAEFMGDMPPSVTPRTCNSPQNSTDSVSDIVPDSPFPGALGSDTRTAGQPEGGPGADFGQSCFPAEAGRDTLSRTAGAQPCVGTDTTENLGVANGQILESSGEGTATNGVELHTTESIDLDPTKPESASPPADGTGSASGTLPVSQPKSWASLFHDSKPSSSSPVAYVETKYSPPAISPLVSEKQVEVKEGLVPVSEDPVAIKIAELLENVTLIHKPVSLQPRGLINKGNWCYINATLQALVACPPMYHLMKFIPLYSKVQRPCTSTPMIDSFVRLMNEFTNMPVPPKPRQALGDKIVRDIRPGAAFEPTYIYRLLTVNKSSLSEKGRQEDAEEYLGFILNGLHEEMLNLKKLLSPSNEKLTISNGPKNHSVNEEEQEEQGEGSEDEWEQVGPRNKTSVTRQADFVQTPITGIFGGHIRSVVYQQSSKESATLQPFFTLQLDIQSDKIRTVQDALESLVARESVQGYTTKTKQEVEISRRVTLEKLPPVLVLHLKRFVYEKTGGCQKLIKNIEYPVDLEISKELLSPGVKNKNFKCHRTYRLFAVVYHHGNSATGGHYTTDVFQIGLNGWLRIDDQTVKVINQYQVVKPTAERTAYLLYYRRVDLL
UCHL1 inh = blocks human UCHL1 ubiquitin-rhodamine cleavage | P09936 | purified UCHL1, Ub-rhodamine cleavage fluorescence | inhibition, % at 20 µM | 0.2% of 47,000 active | AID 1645859
USP17 inh = human USP17-like deubiquitinase inhibition. 6.5% of 47,000 active. AID 1645855. purified USP17, Ub-rhodamine cleavage fluorescence, 3 h. inhibition, % at 50 µM
Numbers stand for hits. Cut-off read from the data, not from the text of the source: active = inhibition above about 30%; inactive = the rest.

Screening Cc1nc(NC(=O)C2C3C=CC(C3)C2C(=O)O)sc1C (configuration not stated) returned USP8 block inactive, OTUD3 inh inactive, USP7 inh inactive, USP10 block inactive, UCHL1 inh inactive and USP17 inh inactive.
COc1ccc(-n2nnc(C(=O)Nc3cccc(F)c3)c2C)cc1 was read as USP8 block inactive, OTUD3 inh inactive, USP7 inh inactive, USP10 block inactive, UCHL1 inh inactive and USP17 inh 48.
Screening COc1ccccc1CNCc1ccc(-c2cccc(C(=O)O)c2)o1 returned USP8 block inactive, OTUD3 inh inactive, USP7 inh inactive, USP10 block inactive, UCHL1 inh inactive and USP17 inh inactive.
For O=C(NC1CC1)c1cc(-c2ccco2)nc2onc(-c3ccccc3)c12 the results were USP8 block inactive, OTUD3 inh inactive, USP7 inh inactive, USP10 block inactive, UCHL1 inh inactive and USP17 inh 31.4.
`O=S1(=O)N=CNc2ccc(S(=O)(=O)N3CCCCC3)cc21` gave USP8 block inactive, OTUD3 inh inactive, USP7 inh inactive, USP10 block inactive, UCHL1 inh inactive and USP17 inh inactive.
CC[C@H](C)C(=O)OC1C[C@@H](C)C=C2C=C[C@H](C)[C@H](CC[C@@H](O)C[C@@H](O)CC(=O)O)[C@H]21 (some centres not stated) was read as USP8 block inactive, OTUD3 inh inactive, USP7 inh inactive, USP10 block inactive, UCHL1 inh inactive and USP17 inh inactive.
Screening O=C(Nc1cccnc1)C1c2ccccc2C(=O)N(c2ccccc2)C12CCCCC2 (configuration not stated) returned USP8 block 49, OTUD3 inh inactive, USP7 inh inactive, USP10 block 31, UCHL1 inh inactive and USP17 inh inactive.
`COc1cccc(C2CC(=O)Nc3n[nH]c(C)c32)c1OCc1ccc(F)cc1` (configuration not stated) gave USP8 block inactive, OTUD3 inh inactive, USP7 inh inactive, USP10 block inactive, UCHL1 inh inactive and USP17 inh inactive.
For CCCC(=O)c1c[nH]c(C(=O)NCc2ccc(F)cc2)c1 the results were USP8 block inactive, OTUD3 inh inactive, USP7 inh inactive, USP10 block inactive, UCHL1 inh inactive and USP17 inh 68.9.
`O=c1[nH]c(=O)c2c(-c3ccc(-c4ccccc4)cc3)ccnc2[nH]1` gave USP8 block 76, OTUD3 inh inactive, USP7 inh inactive, USP10 block inactive, UCHL1 inh inactive and USP17 inh inactive.
For O=S1(=O)c2ccccc2OCC2(CCN(c3cccnc3)CC2)CN1CC1CC1 the results were USP8 block inactive, OTUD3 inh inactive, USP7 inh inactive, USP10 block inactive, UCHL1 inh inactive and USP17 inh inactive.
Cc1cccc(NC(=O)C2CCCN(C(=O)c3ccc(Cl)cc3)C2)c1C (configuration not stated) was read as USP8 block inactive, OTUD3 inh inactive, USP7 inh inactive, USP10 block inactive, UCHL1 inh inactive and USP17 inh inactive.
Screening O=C(NCc1ccc2c(c1)OCO2)c1cc(-c2cc(Cl)ccc2O)n[nH]1 returned USP8 block 50, OTUD3 inh inactive, USP7 inh inactive, USP10 block inactive, UCHL1 inh inactive and USP17 inh inactive.
Screening O=C(Nc1ccc(F)cc1)Nc1ccc(NC(=O)c2ccccc2O)cc1 returned USP8 block 52, OTUD3 inh inactive, USP7 inh inactive, USP10 block inactive, UCHL1 inh inactive and USP17 inh 34.
`COc1ccc(NC(=O)c2ncoc2-c2cccs2)c(OC)c1` gave USP8 block inactive, OTUD3 inh inactive, USP7 inh inactive, USP10 block inactive, UCHL1 inh inactive and USP17 inh 46.
Cc1ccc(S(=O)(=O)N2C[C@H](c3nc(-c4cccnc4)no3)[C@@H](C)C2)cc1 was read as USP8 block inactive, OTUD3 inh inactive, USP7 inh inactive, USP10 block inactive, UCHL1 inh inactive and USP17 inh inactive.
Screening O=C(COc1ccc2c(c1)OCO2)NC1CCCc2ccccc21 (configuration not stated) returned USP8 block inactive, OTUD3 inh inactive, USP7 inh inactive, USP10 block inactive, UCHL1 inh inactive and USP17 inh inactive.
O=C(NCc1ccccc1Cl)c1nc(-c2ccc3[nH]ccc3c2)no1 was read as USP8 block inactive, OTUD3 inh inactive, USP7 inh inactive, USP10 block inactive, UCHL1 inh inactive and USP17 inh 48.6.
